Data on 21 compounds can be found in PubChem BioAssay (EPA / NIEHS).

In assay [1] the target is Glucocorticoid receptor (Homo sapiens) (UniProt P04150). Nature of the assay: ATG_GR_TRANS: Attagene TRANS-FACTORIAL HepG2 Assay for human Glucocorticoid Receptor (GR) (AID 2282978).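 Note: activators score as hits since higher reporter transcript over DMSO is fitted.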 Conditions: HepG2 Attagene TRANS GR reporter, mRNA transcription. In outline:
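After 24 h incubation with test chemical, transfected HepG2 cells were lysed for RNA; reporter cDNA was amplified, FAM-labelled, HpaI-digested and sized on a capillary analyser. Signal gain relative to DMSO was scored.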

For assay [2], the target named is Oxysterols receptor LXR-beta (Homo sapiens) (UniProt P55055). The assay can be described thus: ATG_LXRb_TRANS: Attagene TRANS-FACTORIAL HepG2 Assay for human Liver X Receptor beta (LXRb) (AID 2282981). Conditions: HepG2 Attagene TRANS GAL4-LXRb reporter, mRNA. In outline: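 Measures induction of a Gal4-driven reporter transcript in HepG2 cells expressing an exogenous LXRb-Gal4 fusion. Cells are exposed to compound for 24 h before RNA isolation and RT-PCR with capillary electrophoresis detection.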

A short description of assay [3]: ATG_M_06_TRANS: Attagene TRANS-FACTORIAL HepG2 Assay for M06 Transcription Factor (Internal Marker) (AID 2282983). Conditions: HepG2 Attagene TRANS M06 internal marker reporter. The method, boiled down: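 In this multiplexed HepG2 system, compounds are incubated 24 h with cells carrying GAL4-UAS reporter units. Reporter RNA is amplified and resolved by capillary electrophoresis, and induction is scored against DMSO.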

The target in assay [4] is Nuclear receptor subfamily 4 group A member 2 (Homo sapiens) (UniProt P43354). The assay can be described thus: ATG_NURR1_TRANS: Attagene TRANS-FACTORIAL HepG2 Assay for human Nuclear Receptor Related Protein 1 (NURR1) (AID 2282985). Conditions: HepG2 Attagene TRANS reporter, mRNA readout. The method, boiled down:
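Chimeric NR-Gal4 fusion activity measured in HepG2 after 24 h treatment. Reporter transcripts detected by RT-PCR and capillary electrophoresis fluorescence; positive-direction curve fitting against DMSO.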

In assay [5] the target is Transcriptional activator Myb (Homo sapiens) (UniProt P10242). The assay can be described thus: ATG_Myb_CIS: Attagene CIS-FACTORIAL HepG2 Assay for human Myeloblastosis (Myb) Proto-Oncogene Transcription Factor (AID 2282986; active = hit-call score of the fitted dose curve at least 0.9, where 1 is the maximum; inactive = score below 0.9). Conditions: HepG2 Attagene CIS-FACTORIAL Myb reporter transcription; actives raise or lower the signal. In outline: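 After 24 h of compound dosing, total RNA from transfected HepG2 cells is reverse-transcribed and the reporter sequences amplified, labeled and separated by capillary electrophoresis. Values come from bidirectional fitting against DMSO.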

Assay [6] has as its target Nuclear respiratory factor 1 (Homo sapiens) (UniProt Q16656). The assay can be described thus: ATG_NRF1_CIS: Attagene CIS-FACTORIAL HepG2 Assay for human Nuclear Respiratory Factor 1 (NRF1) Orphan Gene (AID 2282987; active = hit-call score of the fitted dose curve at least 0.9, where 1 is the maximum; inactive = score below 0.9). Conditions: HepG2 NRF1 cis-element reporter, Attagene multiplex; actives raise or lower the signal. The method, boiled down:
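Measured: fluorescent reporter-specific RT-PCR products from transfected HepG2 cells, separated by capillary electrophoresis. Exposure lasted 24 h. Analysis used bidirectional curve fitting with DMSO as negative control.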

Assay [7] can be described thus: ATG_M_32_TRANS: Attagene TRANS-FACTORIAL HepG2 Assay for M32 Transcription Factor (Internal Marker) (AID 2282984).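 Note: transcript level of a background control reporter unit measured by RT-PCR and capillary electrophoresis.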 Conditions: HepG2 Attagene TRANS M32 internal marker reporter. In outline:
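After 24 h dosing of transfected HepG2 cells, total RNA was reverse-transcribed, reporter sequences PCR-amplified, 6-FAM labelled by primer extension and HpaI-digested before capillary electrophoresis. Signal increase over DMSO was fitted.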

Assay [8] concerns the target Hepatocyte nuclear factor 4-alpha (Homo sapiens) (UniProt P41235). Nature of the assay: ATG_HNF4a_TRANS: Attagene TRANS-FACTORIAL HepG2 Assay for human Hepatocyte Nuclear Factor 4 alpha (HNF4a) (AID 2282982). Conditions: HepG2 HNF4a transactivation reporter, mRNA readout. The method, boiled down:
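In this trans-factorial format, a chimeric HNF4a-GAL4 fusion drives a GAL4-UAS reporter in transfected HepG2 liver cells. After 24 h treatment, reporter mRNA induction is measured by RT-PCR with capillary electrophoresis, relative to DMSO.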

Assay [9] addresses Bile acid receptor (Homo sapiens) (UniProt Q96RI1). The assay can be described thus: ATG_FXR_TRANS: Attagene TRANS-FACTORIAL HepG2 Assay for Farnesoid X Receptor (FXR) (AID 2282979).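 Note: hits raise reporter mRNA above DMSO so AC50 marks FXR activation.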 Conditions: HepG2 Attagene TRANS FXR-GAL4 reporter transcription. In outline:
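HepG2 cells transiently transfected with reporter constructs in which a chimeric FXR-GAL4 protein drives a GAL4-UAS reporter; 24 h compound exposure. Reporter mRNA measured by RT-PCR, FAM labelling, HpaI digestion and capillary electrophoresis; gain-of-signal versus DMSO.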

In assay [10] the target is Oxysterols receptor LXR-alpha (Homo sapiens) (UniProt Q13133). The assay can be described thus: ATG_LXRa_TRANS: Attagene TRANS-FACTORIAL HepG2 Assay for human Liver X Receptor alpha (LXRa) (AID 2282980). Conditions: HepG2 Attagene TRANS reporter, LXRa transactivation. In outline:
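HepG2 cells were transiently transfected with multiplexed reporter units driven by chimeric LXRa–GAL4 fusion proteins, then dosed for 24 h. Reporter mRNA was quantified by RT-PCR, fluorescent labelling and capillary electrophoresis; gain of signal fitted against DMSO baseline.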

SMILES strings stand for the structures. Inconclusive results are not listed. The source made the active and inactive calls. Rule for the calls, unless noted: active = hit-call score of the fitted dose curve at least 0.9, where 1 is the maximum; inconclusive = response in the unintended direction; inactive = score below 0.9.

What is called AC50 is the midpoint of the concentration-response curve, whichever way the signal moves.

Nuclear receptor subfamily 4 group A member 2 (Homo sapiens), sequence (P43354 whole entry, looked up, the tested form may be a part): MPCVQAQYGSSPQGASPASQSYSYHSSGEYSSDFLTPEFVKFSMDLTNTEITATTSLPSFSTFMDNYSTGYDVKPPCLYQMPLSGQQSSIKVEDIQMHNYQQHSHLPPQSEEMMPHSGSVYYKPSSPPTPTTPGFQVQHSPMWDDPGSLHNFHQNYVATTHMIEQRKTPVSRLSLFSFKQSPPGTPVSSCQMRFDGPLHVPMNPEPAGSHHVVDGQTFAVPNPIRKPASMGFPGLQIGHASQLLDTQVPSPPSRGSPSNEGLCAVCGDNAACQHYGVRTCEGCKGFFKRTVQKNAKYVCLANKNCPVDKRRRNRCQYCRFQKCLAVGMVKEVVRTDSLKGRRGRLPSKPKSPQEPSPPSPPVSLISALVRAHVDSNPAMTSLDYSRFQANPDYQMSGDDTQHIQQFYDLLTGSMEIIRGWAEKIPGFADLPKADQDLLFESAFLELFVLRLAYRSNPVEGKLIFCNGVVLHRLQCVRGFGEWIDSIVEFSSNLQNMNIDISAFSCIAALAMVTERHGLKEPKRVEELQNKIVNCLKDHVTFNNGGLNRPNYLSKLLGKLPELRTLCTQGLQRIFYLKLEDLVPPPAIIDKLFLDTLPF
Oxysterols receptor LXR-beta (Homo sapiens), sequence (P55055 whole entry, looked up, the tested form may be a part): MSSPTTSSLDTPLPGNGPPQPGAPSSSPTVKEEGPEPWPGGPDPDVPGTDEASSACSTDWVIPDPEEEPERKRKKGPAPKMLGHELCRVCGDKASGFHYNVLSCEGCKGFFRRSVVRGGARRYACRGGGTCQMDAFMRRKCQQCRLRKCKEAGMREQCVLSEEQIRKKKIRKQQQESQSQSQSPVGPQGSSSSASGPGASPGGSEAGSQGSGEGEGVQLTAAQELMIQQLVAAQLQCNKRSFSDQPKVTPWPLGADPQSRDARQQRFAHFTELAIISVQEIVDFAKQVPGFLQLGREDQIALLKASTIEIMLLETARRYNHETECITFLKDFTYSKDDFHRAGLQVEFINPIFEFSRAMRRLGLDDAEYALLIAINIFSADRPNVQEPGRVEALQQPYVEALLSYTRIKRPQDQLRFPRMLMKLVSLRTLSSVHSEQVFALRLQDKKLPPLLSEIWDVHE
Oxysterols receptor LXR-alpha (Homo sapiens), sequence (Q13133 whole entry, looked up, the tested form may be a part): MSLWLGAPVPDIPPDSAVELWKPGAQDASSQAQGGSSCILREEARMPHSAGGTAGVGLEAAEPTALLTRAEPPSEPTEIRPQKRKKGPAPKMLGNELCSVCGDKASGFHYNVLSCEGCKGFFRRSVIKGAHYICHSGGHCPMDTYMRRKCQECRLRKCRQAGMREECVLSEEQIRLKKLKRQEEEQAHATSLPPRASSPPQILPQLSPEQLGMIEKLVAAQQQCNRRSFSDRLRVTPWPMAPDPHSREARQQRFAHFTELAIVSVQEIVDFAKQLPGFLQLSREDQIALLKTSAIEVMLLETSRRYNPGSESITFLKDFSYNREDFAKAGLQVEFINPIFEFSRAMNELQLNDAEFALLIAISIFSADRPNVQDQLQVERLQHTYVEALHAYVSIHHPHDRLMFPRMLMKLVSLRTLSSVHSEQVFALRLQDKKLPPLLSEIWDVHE
Nuclear respiratory factor 1 (Homo sapiens), sequence (Q16656 whole entry, looked up): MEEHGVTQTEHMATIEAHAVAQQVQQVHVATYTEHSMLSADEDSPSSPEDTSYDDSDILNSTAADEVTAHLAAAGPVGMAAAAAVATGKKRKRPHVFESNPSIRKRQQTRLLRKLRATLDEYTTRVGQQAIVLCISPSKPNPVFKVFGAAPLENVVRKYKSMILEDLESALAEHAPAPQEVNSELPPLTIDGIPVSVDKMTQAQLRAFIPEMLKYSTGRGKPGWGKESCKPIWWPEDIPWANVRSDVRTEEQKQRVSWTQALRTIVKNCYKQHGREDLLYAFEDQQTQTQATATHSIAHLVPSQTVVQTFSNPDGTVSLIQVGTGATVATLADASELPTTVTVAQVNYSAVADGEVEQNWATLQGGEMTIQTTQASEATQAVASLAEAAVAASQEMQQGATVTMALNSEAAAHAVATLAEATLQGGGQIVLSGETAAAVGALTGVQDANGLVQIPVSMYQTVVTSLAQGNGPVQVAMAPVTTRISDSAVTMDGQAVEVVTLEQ
Hepatocyte nuclear factor 4-alpha (Homo sapiens), sequence (P41235 whole entry, looked up, the tested form may be a part): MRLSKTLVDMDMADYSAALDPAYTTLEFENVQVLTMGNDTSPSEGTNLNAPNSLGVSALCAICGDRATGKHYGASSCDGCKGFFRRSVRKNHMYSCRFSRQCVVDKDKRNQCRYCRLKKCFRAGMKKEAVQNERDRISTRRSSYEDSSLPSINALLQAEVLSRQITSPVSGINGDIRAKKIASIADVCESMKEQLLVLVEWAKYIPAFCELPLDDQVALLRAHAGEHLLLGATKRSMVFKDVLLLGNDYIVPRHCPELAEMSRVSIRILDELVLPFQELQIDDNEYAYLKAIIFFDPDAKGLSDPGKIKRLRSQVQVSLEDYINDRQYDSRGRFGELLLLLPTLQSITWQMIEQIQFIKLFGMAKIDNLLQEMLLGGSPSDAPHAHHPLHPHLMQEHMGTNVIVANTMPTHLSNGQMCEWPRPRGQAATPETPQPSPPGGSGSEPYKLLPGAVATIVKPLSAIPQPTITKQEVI
Transcriptional activator Myb (Homo sapiens), sequence (P10242 whole entry, looked up): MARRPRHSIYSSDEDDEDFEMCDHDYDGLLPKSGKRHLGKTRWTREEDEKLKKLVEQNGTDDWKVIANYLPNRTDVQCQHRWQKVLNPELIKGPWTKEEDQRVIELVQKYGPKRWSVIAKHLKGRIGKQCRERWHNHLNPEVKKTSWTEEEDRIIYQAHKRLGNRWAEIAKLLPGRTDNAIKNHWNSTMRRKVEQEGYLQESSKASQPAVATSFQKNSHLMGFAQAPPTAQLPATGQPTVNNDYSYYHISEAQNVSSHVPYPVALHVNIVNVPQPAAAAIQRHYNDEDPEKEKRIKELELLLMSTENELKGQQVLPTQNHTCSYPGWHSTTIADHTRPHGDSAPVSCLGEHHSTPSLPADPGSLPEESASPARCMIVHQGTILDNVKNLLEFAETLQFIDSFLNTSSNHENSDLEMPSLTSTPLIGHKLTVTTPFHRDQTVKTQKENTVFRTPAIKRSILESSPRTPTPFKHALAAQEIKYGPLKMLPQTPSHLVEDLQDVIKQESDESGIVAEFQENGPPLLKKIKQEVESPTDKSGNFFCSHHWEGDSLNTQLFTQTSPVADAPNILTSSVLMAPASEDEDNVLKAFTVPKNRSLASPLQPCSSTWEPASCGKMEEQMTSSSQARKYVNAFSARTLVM
Glucocorticoid receptor (Homo sapiens), sequence (P04150 whole entry, looked up): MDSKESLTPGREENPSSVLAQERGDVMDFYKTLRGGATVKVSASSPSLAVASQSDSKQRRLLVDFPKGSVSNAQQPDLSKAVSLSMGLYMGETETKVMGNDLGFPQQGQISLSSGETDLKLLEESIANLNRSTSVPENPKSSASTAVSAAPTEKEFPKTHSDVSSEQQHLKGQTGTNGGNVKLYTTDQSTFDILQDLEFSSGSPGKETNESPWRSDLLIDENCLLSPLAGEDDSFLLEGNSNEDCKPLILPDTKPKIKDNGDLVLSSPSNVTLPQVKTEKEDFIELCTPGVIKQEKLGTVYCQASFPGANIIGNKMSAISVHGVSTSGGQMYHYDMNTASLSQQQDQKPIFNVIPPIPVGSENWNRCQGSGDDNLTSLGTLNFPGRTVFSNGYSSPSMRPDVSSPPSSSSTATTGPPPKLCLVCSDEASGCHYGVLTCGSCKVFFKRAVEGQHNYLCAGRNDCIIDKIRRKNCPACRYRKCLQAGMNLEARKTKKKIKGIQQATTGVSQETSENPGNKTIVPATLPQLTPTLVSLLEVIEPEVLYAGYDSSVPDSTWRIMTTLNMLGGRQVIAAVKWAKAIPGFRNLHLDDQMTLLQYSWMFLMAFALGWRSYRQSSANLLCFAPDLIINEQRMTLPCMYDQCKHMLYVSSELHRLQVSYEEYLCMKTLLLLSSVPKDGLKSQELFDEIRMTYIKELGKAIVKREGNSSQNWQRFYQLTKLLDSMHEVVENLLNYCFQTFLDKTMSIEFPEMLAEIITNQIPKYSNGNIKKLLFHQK
Bile acid receptor (Homo sapiens), sequence (Q96RI1 whole entry, looked up, the tested form may be a part): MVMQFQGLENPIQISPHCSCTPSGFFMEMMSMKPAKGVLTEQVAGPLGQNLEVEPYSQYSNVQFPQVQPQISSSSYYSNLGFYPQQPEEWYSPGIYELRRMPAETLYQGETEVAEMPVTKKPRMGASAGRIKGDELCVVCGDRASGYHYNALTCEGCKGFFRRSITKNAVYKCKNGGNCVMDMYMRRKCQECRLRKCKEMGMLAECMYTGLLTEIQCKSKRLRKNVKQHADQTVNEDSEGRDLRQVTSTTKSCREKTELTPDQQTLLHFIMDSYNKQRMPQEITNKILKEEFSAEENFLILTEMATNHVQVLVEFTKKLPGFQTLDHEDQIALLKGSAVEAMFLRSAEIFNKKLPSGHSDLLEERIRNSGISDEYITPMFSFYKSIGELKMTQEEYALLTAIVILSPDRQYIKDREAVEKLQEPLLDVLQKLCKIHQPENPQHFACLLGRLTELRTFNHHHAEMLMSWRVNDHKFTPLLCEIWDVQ

As for `Brc1ccc(Oc2ccccc2)cc1`, the result in [1], in [2], in assay [3], in [4], in [5] and in assay [6] was inactive.

Turning to `CC(C)(C)C(O)(CCc1ccc(Cl)cc1)Cn1cncn1` (configuration not stated), the compound was classed as inactive in assay [1], in [3], in [7], in assay [5] and in assay [6].

With `[As]#[In]`, the compound was called inactive in assay [1], in assay [8], in assay [3], in [4], in assay [5] and in assay [6].

Turning to `c1ccc(NNc2ccccc2)cc1`, the call in assay [1], in assay [8], in assay [7], in [5] and in assay [6] was inactive.

As to `O=C(Nc1ccccc1)c1ccccc1I`, the result in assay [1], in [3], in assay [7], in assay [5] and in [6] was inactive.

For the compound `O=[N+]([O-])C(Br)(CO)CO`, the compound was called inactive in assay [9], in assay [10], in assay [8], in [3], in assay [7] and in assay [5]. Moreover, the AC50 is 9.14 nM (active) in [2] and 162 µM (active) in assay [6].

Regarding `CN(C)[C@@H]1C(=O)C(C(N)=O)=C(O)[C@@]2(O)C(=O)C3=C(O)c4c(O)cccc4[C@@](C)(O)[C@H]3C[C@@H]12`, the compound was classed as inactive in assay [9], in assay [10], in assay [2], in assay [5] and in [6].

`CNC(=O)Oc1cccc2c1OC(C)(C)C2`: the compound was called inactive in [10], in assay [2], in assay [8], in assay [7], in assay [4] and in assay [5]. The compound was classed as inactive in assay [6].

As for `Clc1ccccc1Cl`, the call in assay [1], in assay [8], in [3], in assay [5] and in assay [6] was inactive.

As to `Cn1cc(-c2ccccc2)c(=O)c(-c2cccc(C(F)(F)F)c2)c1`, the outcome in assay [1], in assay [7] and in [5] was inactive. For the same compound, the AC50 in assay [6] was 100 µM (active).

In the case of `C[C@]12C=CC3=C4CCC(=O)C=C4CC[C@H]3[C@@H]1CC[C@@H]2O`, the compound was classed as inactive in assay [9], in assay [10], in [2], in assay [8], in assay [3] and in assay [7]. Further, the compound was called inactive in assay [4], in [5] and in [6].

Regarding `CC(C)(OOC(C)(C)c1ccccc1)c1ccccc1`, the compound was called inactive in [9], in [10], in [2], in [3], in assay [4] and in assay [5]. Also, the AC50 in [6] is 63 µM (active).

For `O=C(N[C@H](c1ccccc1)[C@@H]1CN2CCC1CC2)c1c(Cl)ccc(C(F)(F)F)c1Cl`, the compound was called inactive in assay [9], in assay [3], in assay [5] and in [6].

`ClCCOCCCl`: the compound was called inactive in assay [9], in assay [2], in assay [7], in assay [4], in assay [5] and in assay [6].

As for `CCCCCCCCn1sccc1=O`, the result in [9], in assay [8], in assay [3] and in assay [7] was inactive. Also, the AC50 in [5] is 11.6 µM (active); in assay [6], 16.5 µM (active).

As to `CN(C)c1ccc(C(=O)c2ccc(N(C)C)cc2)cc1`, the compound was classed as inactive in [9], in assay [10], in [8], in [7], in [5] and in [6].

`CN(C)C(=O)Nc1ccc(Cl)cc1`: the result in assay [9], in assay [2], in assay [3], in assay [7], in [5] and in assay [6] was inactive.

For the compound `O=[N+]([O-])c1ccc(Oc2ccc(Cl)cc2Cl)cc1`, the compound was called inactive in assay [1], in [3], in assay [7], in [4], in assay [5] and in assay [6].

Turning to `CC(C)N(Cc1ccccc1)C(=O)C(C)(C)C`, the result in [9], in assay [4], in assay [5] and in assay [6] was inactive.

Take `COc1cc(C=O)cc2c1[C@H](COC(N)=O)[C@]1(OC(C)=O)ON2C[C@H]2[C@@H]1N2C(C)=O`: the call in [10], in assay [8], in assay [3], in assay [7] and in assay [6] was inactive. In assay [5], the AC50 is 2.77 µM (active).

As to `OCCCBr`, the outcome in assay [2], in assay [8], in assay [3], in assay [4], in assay [5] and in assay [6] was inactive.
